From PubChem BioAssay
NADH enzymes: inhibitors of enzymes used to reach an NAD/NADH endpoint. coupled PK/LDH NADH assays, four targets. IC50, µM (highest dose often 10 µM), without a hit: at the top dose inhibition. 0.02% of 65,000 active;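 active = single-dose screening hits from any of four coupled enzyme assays that gave an IC50 when retested across doses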;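 note: the DPM-DC format reads NADH fluorescence rather than 340 nm absorbance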
Fluor 339 460: intrinsic fluorescence of library compounds, ex339/em460 – biochemical, MLSMR library, data from DPM-DC assay, artefact control, profiling panel. 5.5% of 65,000 active. fluorescence fold increase at 10 µM. compound autofluorescence, ex339/em460 nm, NADH buffer; hits give high values; 1 = no-compound wells, NADH background. AID 709;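 active = at 10 µM, mean starting fluorescence two-fold or more over control wells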;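 note: signal is the first read of a kinetic run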
Spn PMK inh: inhibitors of Streptococcus pneumoniae phosphomevalonate kinase | purified PMK, PK/LDH-coupled NADH absorbance 340 nm | inhibition, % at 10 µM | 0.49% of 65,000 active | AID 539;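 active = top-ranked compounds by inhibition in the single 10 µM screen, taking a fixed number of the strongest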;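 note: 0% = full reaction with DMSO carrier and 100% = background rate without enzyme reaction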
Spn DPM-DC inh: inhibitors of Streptococcus pneumoniae diphosphomevalonate decarboxylase; purified DPM-DC, PK/LDH coupled NADH fluorescence; calls only at 10 µM; 0.49% of 65,000 active;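 active = the 320 compounds with the highest percent inhibition in the single-dose primary screen, excluding strongly autofluorescent ones, cut at about 32% in these data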;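 note: kinetic rate of NADH fluorescence loss reporting ADP formed by the decarboxylase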
Abs 340nm: compound absorbs light at 340 nm. compound absorbance at 340 nm, fold over control. fold change at 10 µM. 65,000 tested, under 10 active. AID 708;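 active = at 10 µM dose, initial 340 nm absorbance at least 2 fold that of control wells; inactive = change under 2 fold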;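 note: initial absorbance extrapolated from kinetic A340 decline of NADH oxidation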
Spn MK inh: S. pneumoniae mevalonate kinase inhibition; AID 555; 0.48% of 65,000 active; inhibition, % at 10 µM; purified MK, PK/LDH-coupled NADH absorbance 340 nm;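 active = ranked among the strongest by inhibition in the single 10 µM screen, a fixed top-ranked set picked for dose follow-up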
* marks the source's active call; other numbers are inactive results. This is a sample that favours compounds with a hit; in the whole collection about 6.3% have one here.

`O=C(CN1C(=O)C2C3C=CC(C3)C2C1=O)N1CC=C(c2ccccc2)CC1` (stereo not drawn) gave NADH enzymes 7%, Fluor 339 460 1.1, Spn PMK inh 15, Spn DPM-DC inh inactive, Abs 340nm 0.98 and Spn MK inh 6.
Screening CC(=O)c1sc(N2C(=O)c3oc4ccccc4c(=O)c3C2c2ccc(C)o2)nc1C (stereo not drawn) returned NADH enzymes 4%, Fluor 339 460 1.1, Spn PMK inh 3, Spn DPM-DC inh inactive, Abs 340nm 1.1 and Spn MK inh 6.
For CCOC(=O)c1[nH]c2ccc(OC)cc2c1NC(=O)CN1CCSCC1 the results were NADH enzymes 12%, Fluor 339 460 3.9*, Spn PMK inh 14, Abs 340nm 1.1 and Spn MK inh 10.
`Cc1ccc2[nH]c(=O)c(CN(CCO)C(=O)NCc3ccccc3)cc2c1` gave NADH enzymes 6%, Fluor 339 460 1.5, Spn PMK inh 9, Spn DPM-DC inh inactive, Abs 340nm 1 and Spn MK inh 3.
For CCOC(=O)c1sc(NC(=O)C2CC2)cc1C the results were NADH enzymes 3%, Fluor 339 460 1, Spn PMK inh 0, Spn DPM-DC inh inactive, Abs 340nm 1.1 and Spn MK inh 4.
CCn1c(SC(=O)NC2CCCCC2)nnc1-c1cccs1 was read as NADH enzymes 18%, Fluor 339 460 1.9, Spn PMK inh 25*, Abs 340nm 1 and Spn MK inh 11.
Cc1ccc(-c2nnc(-c3ccc(NC(=O)c4ccco4)cc3)o2)cc1 was read as NADH enzymes 13%, Fluor 339 460 3*, Spn PMK inh 11, Spn DPM-DC inh inactive, Abs 340nm 1.1 and Spn MK inh 0.
For CCCCN(C)c1nc(-c2ccco2)c2c(c1C#N)CC(C)(C)OC2 the results were NADH enzymes 7%, Fluor 339 460 1.8, Spn PMK inh 11, Spn DPM-DC inh inactive, Abs 340nm 1.1 and Spn MK inh 10.
CCCCCCc1ccc(OCC(=O)O)cc1OCC(=O)O was read as NADH enzymes 1%, Fluor 339 460 1.1, Spn PMK inh 0, Spn DPM-DC inh inactive, Abs 340nm 1 and Spn MK inh 3.
Screening COc1cc(OC)cc(C(=O)N2CCN(C(=O)c3cccc(F)c3)CC2)c1 returned NADH enzymes 6%, Fluor 339 460 1.1, Spn PMK inh 8, Spn DPM-DC inh inactive, Abs 340nm 1 and Spn MK inh 9.
For O=C(CSc1nnc(-c2ccc(S(=O)(=O)N3CCCC3)cc2)o1)NCc1ccco1 the results were NADH enzymes 8%, Fluor 339 460 1.1, Spn PMK inh 8, Spn DPM-DC inh inactive, Abs 340nm 1 and Spn MK inh 15.
For CCCC12CN3CC(CCC)(CN(C1)C3C(O)C(O)C(O)CO)C2=O (stereo not drawn) the results were NADH enzymes 5%, Fluor 339 460 1, Spn PMK inh 12, Spn DPM-DC inh inactive, Abs 340nm 1 and Spn MK inh 3.
CC(C)Cn1c(-c2cccs2)nc2nc3ccccc3nc21 was read as NADH enzymes 1%, Fluor 339 460 3.9*, Spn PMK inh 2, Abs 340nm 1.1 and Spn MK inh 0.
Screening COCCNc1oc(-c2ccc(C)cc2)nc1C#N returned NADH enzymes 3%, Fluor 339 460 2.5*, Spn PMK inh 7, Abs 340nm 1 and Spn MK inh 0.
`COc1ccccc1N1CCN(C(=O)CSc2nnc(NC(=O)C3CC3)s2)CC1` gave NADH enzymes 5%, Fluor 339 460 1.1, Spn PMK inh 11, Spn DPM-DC inh inactive, Abs 340nm 0.99 and Spn MK inh 5.
COc1nc(-c2ccccc2)cc(-c2ccc(OC)c(OC)c2)n1 was read as NADH enzymes 0%, Fluor 339 460 2.2*, Spn PMK inh 0, Abs 340nm 1.2 and Spn MK inh 0.
For O=C(NCc1ccc2c(c1)OCO2)c1c[nH]c2ccc(S(=O)(=O)N3CCOCC3)cc2c1=O the results were NADH enzymes 10%, Fluor 339 460 2*, Spn PMK inh 17, Spn DPM-DC inh inactive, Abs 340nm 1.1 and Spn MK inh 2.
`CCN(CC)CCCN(Cc1cc2cc3c(cc2[nH]c1=O)OCO3)C(=O)Nc1ccccc1OC` gave NADH enzymes 15%, Fluor 339 460 2.8*, Spn PMK inh 5, Spn DPM-DC inh active, Abs 340nm 1.2 and Spn MK inh 7.
For CCOc1ccc(N(Cc2cc3cc(OC)ccc3[nH]c2=O)S(C)(=O)=O)cc1 the results were NADH enzymes 12%, Fluor 339 460 2.8*, Spn PMK inh 5, Spn DPM-DC inh inactive, Abs 340nm 1 and Spn MK inh 4.
Screening COc1ccc(OC)c(NC(=O)C2C3CC4OC(=O)C2C4C3)c1 (stereo not drawn) returned NADH enzymes 2%, Fluor 339 460 1, Spn PMK inh 7, Spn DPM-DC inh inactive, Abs 340nm 0.98 and Spn MK inh 5.
For N#Cc1c(-c2ccccc2)cc(C2CC2)nc1N the results were NADH enzymes 2%, Fluor 339 460 3.6*, Spn PMK inh 3, Abs 340nm 1.1 and Spn MK inh 1.
For COc1ccc(-c2onc3ccc(Cl)cc23)cc1OC the results were NADH enzymes 3%, Fluor 339 460 1.5, Spn PMK inh 3, Spn DPM-DC inh inactive, Abs 340nm 1.1 and Spn MK inh 5.
Screening COC(=O)c1cnn(C(=O)c2cc(OC)ccc2Br)c1N returned NADH enzymes 10%, Fluor 339 460 0.77, Spn PMK inh 9, Spn DPM-DC inh inactive, Abs 340nm 1.1 and Spn MK inh 0.
CC(CCCC(C)(C)O)NCCO (stereo not drawn) was read as NADH enzymes 3%, Fluor 339 460 1.1, Spn PMK inh 6, Spn DPM-DC inh inactive, Abs 340nm 1 and Spn MK inh 4.
Screening OCCN(Cc1ccccc1)Cc1ccccc1F returned NADH enzymes 19%, Fluor 339 460 1.1, Spn PMK inh 7, Spn DPM-DC inh inactive, Abs 340nm 1.1 and Spn MK inh 48*.
Screening Cc1nn(-c2ccc(F)cc2F)c2c1-c1nc(N3CCCC3)ncc1CC2 returned NADH enzymes 6%, Fluor 339 460 5.1*, Spn PMK inh 11, Abs 340nm 1 and Spn MK inh 0.
COC(=O)c1[nH]c2cccc(OC)c2c1NC(=O)CCN1CCN(c2ccccc2F)CC1 was read as NADH enzymes 13%, Fluor 339 460 3.1*, Spn PMK inh 14, Spn DPM-DC inh inactive, Abs 340nm 1 and Spn MK inh 11.
For O=C(NCc1ccccn1)c1ccc(N2CCCC2=O)cc1 the results were NADH enzymes 1%, Fluor 339 460 1.2, Spn PMK inh 4, Spn DPM-DC inh inactive, Abs 340nm 1 and Spn MK inh 0.
COc1cc2cc(CN(C(=O)NC3CCCCC3)C3CCCC3)c(=O)[nH]c2cc1OC was read as NADH enzymes 11%, Fluor 339 460 3.9*, Spn PMK inh 12, Abs 340nm 1.1 and Spn MK inh 9.
